# Measurements as given in PubChem BioAssay AID734 (The Scripps Research Institute Molecular Screening Center, 2007).
# Out of some 5,100 compounds screened, fewer than 10 were called active. The list is a sample of the results. A number with no mark means an inactive call.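 Rule for the calls: active = inhibition above the mean inhibition over all tested compounds plus 3 SD (cut at about 75% in these data); inactive = the rest.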
# Molecular target: Collagenase 3 (Homo sapiens) (UniProt P45452)
# Assay: MMP13 inhibitors among fluorescent compounds, confirmation, biochemical, possible fluorescent artifacts, delta fluorescence (AID 734);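 note: 0% = DMSO only wells and 100% = 8 µM reference MMP13 inhibitor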
# Details: MMP13 fTHP FRET cleavage, delta fluorescence 4 h; hits give high values;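 each compound tested at 4 µM nominal in triplicate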
row,Structure (SMILES),inhibition
1,COc1ccc(CN2CCCC2C(=O)Nc2ccc(OC)c(OC)c2)cc1OC (stereo unspecified),1.58%
2,O=C(CCSc1nnc2ccccn12)Nc1ccc(F)cc1,3%
3,COc1ccc2[nH]c(=O)c(-c3noc(-c4ccccc4)n3)cc2c1,3.55%
4,COCCCNC(=O)c1ccc2nc3ccccc3c(=O)n2c1,-3.91%
5,CCCN(Cc1cc2cc(OC)ccc2[nH]c1=O)C(=O)c1ccncc1,4.53%
6,CCOC(=O)CSc1nc2cc3c(cc2cc1C#N)OCO3,5.66%
7,CCOC(=O)c1sc(C)c(C(N)=O)c1NC1=NCCCCC1,2.74%
8,COC(=O)c1[nH]c2ccc(C)cc2c1NC(=O)CN1CCN(Cc2ccccc2)CC1,5.26%
9,CC1=CC2=NC(=O)CC(C)(C(=O)N(CC(=O)NC(C)(C)C)C3CCCC3)N2C=C1 (stereo unspecified),2.69%
10,COc1cc2c(=O)n(CC3CCCO3)c(=O)n(CC(=O)Nc3ccc(F)cc3F)c2cc1OC (stereo unspecified),2.92%
11,COc1cccc2sc(Nc3nnc(-c4ccccc4Cl)o3)nc12,3.62%
12,c1ccc(-n2nnnc2SCc2cn3cccnc3n2)cc1,9.28%
13,Cc1cc(C)c2c(N)c(C(=O)Nc3nccs3)sc2n1,-7.23%
14,COC(=O)c1[nH]c2cccc(OC)c2c1NC(=O)CN1CCC(C(N)=O)(N2CCCCC2)CC1,5.66%
15,Cc1cc(NC(=O)CSc2ccc3nnc(-c4cccnc4)n3n2)no1,0.22%
16,c1ccc(-n2nc3c(ccc4cnnc43)[nH]2)cc1,-1.01%
17,CC(C)c1nc(N2CCOCC2)c(C#N)c2c1CCC2,-3.95%
18,Cc1onc(-c2ccccc2)c1C(=O)Nc1ccc2c(C)cc(=O)oc2c1,2.15%
19,CC1=C(C(=O)N2CCOCC2)C(c2ccccc2F)C2=C(CC(C)(C)CC2=O)N1 (stereo unspecified),-1.62%
20,O=C(CCCOc1ccccc1)Nc1nccs1,3.79%
21,c1ccc2sc(Cc3nnc4n3CCCCC4)nc2c1,4.74%

row,Structure (SMILES),inhibition
1,CC(C)NCC(O)Cn1c2c(c3ccccc31)CCc1c-2cnn1-c1ccccc1 (stereo unspecified),6.63%
2,N#Cc1nc(-c2ccccc2F)oc1NCc1ccccc1,-7.81%
3,CN(C)c1ccc(C(=O)N2CC(=O)N(CCc3ccccc3)C(=O)C2)cc1,0.16%
4,O=C(NCc1cccnc1)c1nnc(Cc2ccc(F)cc2)o1,2.89%
5,O=S(=O)(c1cccc(-c2cn3cc(Cl)ccc3n2)c1)N1CCOCC1,4.43%
6,CCN1CCc2c(sc3c2c(NCc2ccco2)nc2nnnn23)C1,10.9%
7,CC(Oc1ccc2oc(-c3ccccc3)c(C(=O)O)c2c1)C(=O)O (stereo unspecified),-5.25%
8,CCOC(=O)c1cccnc1SCc1cc(=O)n2ccccc2n1,3.91%
9,COc1ccc(O)c(C(=O)c2cc(C#N)c(=O)n(-c3c(C)n(C)n(-c4ccccc4)c3=O)c2)c1,6.02%
10,CCN(CC)CCCN(Cc1cc2cc3c(cc2[nH]c1=O)OCO3)C(=O)Nc1ccccc1OC,9.73%
11,O=C(CSc1ccc2nnc(-c3cccc(F)c3)n2n1)NCC1CCCO1 (stereo unspecified),0.9%
12,CCOc1ccc(C2C(C(=O)OC)=CN(CCOC)C=C2C(=O)OC)cc1,-14.5%
13,CCOc1ccc(C2CC(c3cccc(Cl)c3)n3nc(N)nc3N2)cc1 (stereo unspecified),4.79%
14,COC(=O)c1nn(-c2ccc(-c3ccccc3)cc2)cc1O,-1.13%
15,Cc1ccc(-n2c(Cc3cccn3C)nnc2SCC(=O)Nc2ccc3c(c2)OCO3)cc1,3.78%
16,CC1(C)CC(=O)C(C=Nc2ccccc2C(=O)O)=C(O)C1,3.67%
17,CN1CCN(CCCNC(=O)Nc2cccc3ccccc23)CC1,4.59%
18,COc1ccccc1C(=O)Nc1ccc(S(=O)(=O)N2CCOCC2)cc1,-0.87%
19,Cc1cc(N2CCC(C)CC2)nc2ccc(N3C(=O)CCC3=O)cc12,4.49%
20,O=C(Nc1ccon1)c1cnc2sccn2c1=O,3.24%
21,Cc1ccc(-n2c(-c3ccncc3)nnc2-c2ccco2)cc1,2.09%

row,Structure (SMILES),inhibition
1,COc1ccc2[nH]c(=O)c(CN(CCCN(C)C)C(=O)Nc3ccccc3)cc2c1,0.48%
2,CN1C(=O)Cc2cc(S(=O)(=O)N3CCOCC3)ccc21,2.06%
3,Cc1ccc2nc(-c3ccc(SCC(=O)O)nc3)[nH]c2c1,-13.3%
4,Cc1cccc2cc(C#N)c(NCCNS(=O)(=O)c3ccc4c(c3)OCCO4)nc12,3.35%
5,CCN1c2ccccc2-c2nc3ccccc3n2C1c1ccncc1 (stereo unspecified),2.69%
6,COc1ccc2oc(-c3ccccc3)c(C(=O)N3CCOCC3)c2c1,3.94%
7,CCOc1ccc(CC(=O)N2CCN(c3ccc(N4CCOCC4)nn3)CC2)cc1OCC,11.4%
8,COc1ccccc1Nc1nc(-c2cccs2)cs1,4.53%
9,COc1ccc(-c2nnc(Nc3nc4c(OC)cccc4s3)o2)c(OC)c1,34.9%
10,COc1cccc(=O)c2c(C)oc(C)c12,6.64%
11,CC(=O)Nc1ccc(Nc2ncnc3c2cnn3-c2cccc(C)c2)cc1,8.03%
12,O=C(OCCn1cncn1)c1cc2ccccc2oc1=O,-0.22%
13,Cc1onc(-c2ccccc2)c1C(=O)Nc1nnc(-c2ccncc2)s1,-3.75%
14,CCOC(=O)c1[nH]c2ccc(OCC)cc2c1NC(=O)CN1CCN(c2ccccc2)CC1,1.46%
15,Oc1ccc(N=Cc2ccc(-c3cccs3)s2)cc1,90.8% (active)
16,O=C1NC(c2ccco2)Nc2ccccc21 (stereo unspecified),-3.14%
17,O=c1cc(CN2CCN(c3ccccc3)CC2)c2cc(O)c(-c3ccccc3)cc2o1,8.57%
18,COc1ccc(OC)c(-c2cc(C(=O)NCc3ccco3)no2)c1,12%
19,O=S(=O)(Nc1ccc(-c2nc3cccnc3s2)cc1)c1cccs1,198% (active)
